The record followed here is PubChem BioAssay.

Test [1] is described as follows: compounds altering circadian rhythm period length – cell-based, LOPAC library, luminescence reporter (AID 2774).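 Further: values are relative to mean of DMSO wells on each plate.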 The settings on record: circadian reporter cells, at 7 µM, actives lie on both sides.
Test [2] deals with Hepatitis C virus NS3 helicase. As to the kind of experiment: blockers of NS3h binding to ssDNA – biochemical, fluorescence polarization, LOPAC1280 library, primary screen (AID 687035; in the data active means inhibition above about 37%). To be noted: Purified HCV NS3 helicase, Cy5-dT15 ssDNA binding fluorescence polarization; stronger effect = higher value; concentration not given here.
The nature of test [3]: compounds altering Cy5-DNA-NS3h complex signal – biochemical, LOPAC1280, artefact control for HCV NS3 helicase inhibitor project (AID 687037). To be noted: Cy5-DNA-NS3h complex fluorescence interference counterscreen.
Test [4] in a line: viability loss with induced miR-34 in A549 – imaging, A549 dox-inducible miR-34, nuclei and caspase counts, primary screen (AID 1347080;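 active means compounds whose cell count with miR-34 switched on is under 0.7 times the count with it off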). The settings on record: A549 miR-34 inducible, Hoechst nuclei count, 48 h.
A short description of test [5]: blockers of cellular phospholipid synthesis – cell-based, LOPAC library, screen 4, primary screen (AID 1347384). To be noted: animal cells, phospholipid biosynthesis inhibition screen; at 10 µM.
Test [6] can be described thus: galactose survival enhancers in mitochondrial complex I cybrids – cell-based, galactose medium, ATP luminescence, primary screen (AID 1645843;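 active means z-score of at least 1.8 in each of two replicates, scored against plate mean and spread of sample wells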;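 further: positive z means more ATP and so rescue of galactose-driven cybrid death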). The settings on record: complex I mutant cybrid cells, 72 h, stronger effect = higher value.
[7] abbreviates: stronger effect = lower value, cell number ratio, induced over uninduced.
[8] abbreviates: measured here: relative caspase fold change +Dox/-Dox.
The mark [9] stands for this setting: measured here: total cells with miR-34 induction, stronger effect = lower value.
Where [10] appears, read: measured here: total cells without miR-34 induction.

Each structure is given as a SMILES string. Activity calls are given as the source filed them. Unless noted, how the calls were made is not given here.

On to `CC(C)COC(=O)OCN1C(=O)CN(CCN2CC(=O)N(COC(=O)OCC(C)C)C(=O)C2)CC1=O`, for which the period change in test [1] is -0.045 h (inactive). For the same compound, in test [2], the inhibition is 1% (inactive). For the same compound, the fluorescence ratio (interference) in test [3] was 1 (inactive). Further, the results for the fold change in test [4] (setting [7]) and in test [4] (setting [8]) were 0.995 (inactive) and 1.59, respectively. In addition, the cell count is 8180 in test [4] (setting [9]) and 8220 in test [4] (setting [10]). Besides, the compound was classed as inactive in test [5]. Also, the z-score in test [6] is 0.435 (inactive).

Turning to `O=C(O)Cc1c[nH]c2ccc(O)cc12`, in test [1], the period change was -0.095 h (inactive). Besides, the inhibition in test [2] was -2% (inactive). Also, the fluorescence ratio (interference) in test [3] was 1 (inactive). Also, the fold change in test [4] (setting [7]) was 1.08 (inactive); in test [4] (setting [8]) it was 0.669. Moreover, the cell count turned out to be 9930 in test [4] (setting [9]) and 9210 in test [4] (setting [10]). Also, in test [5], the compound was classed as inactive. Further, the z-score in test [6] is 0.08 (inactive).

For the compound `C=C[C@H]1CN2CCC1C[C@H]2[C@H](O)c1ccnc2ccc(OC)cc12` (some centres not stated), the period change in test [1] was -0.145 h (inactive). Moreover, in test [2], the inhibition was -2% (inactive). In addition, the fluorescence ratio (interference) in test [3] is 1 (inactive). The figures for the fold change in test [4] (setting [7]) and in test [4] (setting [8]) were 1.04 (inactive) and 1.02, respectively. In addition, the values for the cell count in test [4] (setting [9]) and in test [4] (setting [10]) were 8290 and 8000, respectively. For the same compound, in test [5], the result was inactive. Also, in test [6], the z-score is -1.04 (inactive).

For the compound `CCN1C(=O)C=CC1=O`, the period change in test [1] is 0.135 h (inactive). Further, the inhibition in test [2] was -3% (inactive). For the same compound, the fluorescence ratio (interference) in test [3] was 1 (inactive). The fold change in test [4] (setting [7]) is 0.985 (inactive); in test [4] (setting [8]) it was 1.06. Moreover, the values for the cell count in test [4] (setting [9]) and in test [4] (setting [10]) were 9620 and 9760, respectively. In test [5], the compound was called inactive. Besides, in test [6], the z-score was -0.99 (inactive).

As for `CC1(C)CCC(NC(=O)[C@@H](N)CCC(=O)O)CC1`, the period change in test [1] is -0.095 h (inactive). Besides, in test [2], the inhibition was -6% (inactive). Besides, the fluorescence ratio (interference) in test [3] was 1 (inactive). Also, the figures for the fold change in test [4] (setting [7]) and in test [4] (setting [8]) were 1.1 (inactive) and 1.15, respectively. Moreover, the values for the cell count in test [4] (setting [9]) and in test [4] (setting [10]) were 11000 and 9970, respectively. Moreover, the compound was classed as inactive in test [5]. Besides, the z-score in test [6] is 0.125 (inactive).

Take `CC(C)C[C@H](NC(=O)C1OC1C(=O)O)C(=O)NCCCCN=C(N)N` (some centres not stated): the period change in test [1] is -0.035 h (inactive). Moreover, in test [2], the inhibition is 0% (inactive). Also, in test [3], the fluorescence ratio (interference) is 1 (inactive). Further, the fold change is 0.999 (inactive) in test [4] (setting [7]) and 1.62 in test [4] (setting [8]). Also, the cell count in test [4] (setting [9]) stood at 9550; in test [4] (setting [10]), 9560. For the same compound, in test [5], the compound was called inactive. Also, in test [6], the z-score was 0.15 (inactive).

For `C=C/C(C)=C/[C@@]1(C)SC(=O)C(C)=C1O`, the period change in test [1] was -0.02 h (inactive). Also, the inhibition in test [2] was -4% (inactive). Besides, in test [3], the fluorescence ratio (interference) is 1 (inactive). Also, the fold change in test [4] (setting [7]) was 1.05 (inactive); in test [4] (setting [8]), 1.19. For the same compound, the cell count in test [4] (setting [9]) is 10800; in test [4] (setting [10]) it was 10300. Besides, the compound was called inactive in test [5]. In test [6], the z-score is 0.66 (inactive).

For `CNC(=O)[C@H]1O[C@@H](n2cnc3c(NCc4ccc(N)cc4)ncnc32)C(O)[C@H]1O` (some centres not stated), in test [1], the period change is -0.095 h (inactive). In addition, the inhibition in test [2] is -2% (inactive). Moreover, the fluorescence ratio (interference) in test [3] was 1 (inactive). Further, the results for the fold change in test [4] (setting [7]) and in test [4] (setting [8]) were 1 (inactive) and 1.7, respectively. Also, the cell count in test [4] (setting [9]) was determined as 9670; in test [4] (setting [10]) it was 9680. Besides, the outcome in test [5] was inactive. In test [6], the z-score is 0.09 (inactive).

With `CC(=O)SCC[N+](C)(C)C`, the period change in test [1] was 0.015 h (inactive). Also, the inhibition in test [2] was 0% (inactive). For the same compound, the fluorescence ratio (interference) in test [3] is 1 (inactive). The figures for the fold change in test [4] (setting [7]) and in test [4] (setting [8]) were 1.01 (inactive) and 2.3, respectively. The cell count turned out to be 10500 in test [4] (setting [9]) and 10400 in test [4] (setting [10]). Moreover, in test [5], the compound was called inactive. In addition, the z-score in test [6] was 0.495 (inactive).

Consider `CNc1cc(NS(=O)(=O)c2ccc(N)cc2)nc(NC)n1`, for which the period change in test [1] was -0.065 h (inactive). Also, the inhibition in test [2] was -3% (inactive). Besides, the fluorescence ratio (interference) in test [3] is 1 (inactive). Also, the fold change in test [4] (setting [7]) is 1.09 (inactive); in test [4] (setting [8]), 0.965. Moreover, the values for the cell count in test [4] (setting [9]) and in test [4] (setting [10]) were 9150 and 8390, respectively. For the same compound, the compound was classed as inactive in test [5]. Besides, the z-score in test [6] is 0.695 (inactive).

As to `O=C(Nc1cccc(C(=O)Nc2ccc(S(=O)(=O)O)c3cc(S(=O)(=O)O)cc(S(=O)(=O)O)c23)c1)Nc1cccc(C(=O)Nc2ccc(S(=O)(=O)O)c3cc(S(=O)(=O)O)cc(S(=O)(=O)O)c23)c1`, the period change in test [1] is -0.03 h (inactive). Also, the inhibition in test [2] is 91% (active). Also, the fluorescence ratio (interference) in test [3] was 1.1 (inactive). Also, the fold change in test [4] (setting [7]) was 1.05 (inactive); in test [4] (setting [8]) it was 0.567. The cell count in test [4] (setting [9]) was determined as 9650; in test [4] (setting [10]), 9220. Besides, the outcome in test [5] was inactive. The z-score in test [6] is 0.865 (inactive).

Consider `C#CC(N)CCC(=O)O` (configuration not stated), for which the period change in test [1] was 0 h (inactive). Also, in test [2], the inhibition was -1% (inactive). In addition, the fluorescence ratio (interference) in test [3] was 1 (inactive). Moreover, the fold change is 1.04 (inactive) in test [4] (setting [7]) and 2.03 in test [4] (setting [8]). Also, the figures for the cell count in test [4] (setting [9]) and in test [4] (setting [10]) were 10600 and 10100, respectively. The outcome in test [5] was inactive. The z-score in test [6] was -0.17 (inactive).

Take `Fc1ccc(CN(C2=NCCN2)c2c(Cl)cccc2Cl)cc1`: in test [1], the period change was -0.015 h (inactive). In addition, the inhibition in test [2] is 1% (inactive). Also, in test [3], the fluorescence ratio (interference) was 1 (inactive). The fold change in test [4] (setting [7]) was 0.978 (inactive); in test [4] (setting [8]), 0.985. Besides, the cell count was 8870 in test [4] (setting [9]) and 9060 in test [4] (setting [10]). Also, in test [5], the compound was classed as inactive. Besides, the z-score in test [6] is -0.75 (inactive).

Consider `C[C@H](O)C(=O)C1=Nc2c(nc(N)[nH]c2=O)NC1`, for which the period change in test [1] was 0.19 h (inactive). The inhibition in test [2] was -3% (inactive). In addition, the fluorescence ratio (interference) in test [3] was 0.9 (inactive). The fold change was 0.965 (inactive) in test [4] (setting [7]) and 1.64 in test [4] (setting [8]). Also, the cell count in test [4] (setting [9]) worked out at 10200; in test [4] (setting [10]) it was 10500. For the same compound, in test [5], the outcome was inactive. Further, the z-score in test [6] is 0.4 (inactive).

With `CCCCCCCCCC[Si](C)(C)CCC(=O)NC(Cc1ccc(C)cc1)c1ccccc1` (configuration not stated), the period change in test [1] is 0.12 h (inactive). The inhibition in test [2] was -1% (inactive). In addition, the fluorescence ratio (interference) in test [3] is 1 (inactive). Also, the fold change is 1.02 (inactive) in test [4] (setting [7]) and 2.15 in test [4] (setting [8]). Further, the cell count in test [4] (setting [9]) was determined as 10100; in test [4] (setting [10]) it was 9990. Moreover, in test [5], the compound was called inactive. Also, the z-score in test [6] was -0.33 (inactive).

On to `O=C(O)c1cc(=O)cc(C(=O)O)[nH]1`, for which the period change in test [1] was -0.025 h (inactive). Further, in test [2], the inhibition is 0% (inactive). For the same compound, in test [3], the fluorescence ratio (interference) was 1 (inactive). Besides, the fold change in test [4] (setting [7]) is 0.984 (inactive); in test [4] (setting [8]) it was 1.62. The cell count in test [4] (setting [9]) was found to be 10200; in test [4] (setting [10]), 10300. Besides, the result in test [5] was inactive. In test [6], the z-score is 0.285 (inactive).

As for `NC1(C(=O)O)CCCCC1`, the period change in test [1] was -0.115 h (inactive). In addition, the inhibition in test [2] was -2% (inactive). In test [3], the fluorescence ratio (interference) is 1 (inactive). Further, the fold change in test [4] (setting [7]) was 0.983 (inactive); in test [4] (setting [8]), 2.37. For the same compound, the cell count in test [4] (setting [9]) worked out at 10700; in test [4] (setting [10]) it was 10900. For the same compound, the result in test [5] was inactive. Moreover, the z-score in test [6] was 0.63 (inactive).

Regarding `CC(=O)N[C@@H](Cc1c[nH]c2ccccc12)C(=O)OCc1cc(C(F)(F)F)cc(C(F)(F)F)c1`, the period change in test [1] is 0.005 h (inactive). Further, the inhibition in test [2] is -3% (inactive). Moreover, the fluorescence ratio (interference) in test [3] was 0.9 (inactive). The fold change in test [4] (setting [7]) is 1.03 (inactive); in test [4] (setting [8]), 1.8. In addition, the cell count is 9980 in test [4] (setting [9]) and 9690 in test [4] (setting [10]). The outcome in test [5] was inactive. Besides, the z-score in test [6] is -0.03 (inactive).
